# Data: PubChem BioAssay
# “And” between values parts separate entries of the source, which are not always exact repeats. Equal entries are not always repeated. The source made the active and inactive calls. Rule as the data show it, unless noted: active = parasite load remaining mostly below about 12% (no sharp cut-off); inactive = mostly above about 10%. Peptide text beside a SMILES is read from it.
# Tests used:
# [1] = P. berghei load reduction in hepatocytes – cell-based, HepG2, luciferase luminescence, HepG2 viability, primary screen (AID 624349);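 also: 100% = mean of DMSO negative control wells on the same plate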; conditions: P. berghei liver stage in HepG2, luciferase luminescence, concentration not given here; parasite load remaining: stronger effect = lower value; viability: measured here: HepG2 viability without parasites
# [2] = Wnt pathway potentiators raising nuclear beta-catenin – imaging, WNT3A-conditioned medium, mouse C2C12, NPC library, primary screen (AID 1117326; in the data active = nuclear beta-catenin stimulation mostly above about 4.2%, no sharp cut-off; inactive = mostly below about 10%); conditions: stronger effect = higher value
# [3] = compounds altering viability of human ES cells (AID 493140; call rule not given here;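 also: cells exposed to compounds for four days before counting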); conditions: human embryonic stem cell survival screen; stronger effect = higher value
# [4] = signal quenchers or enhancers, Cy5 substrate/SSB – biochemical, NIH Clinical Collection, E. coli SSB, artefact control for HCV NS3 helicase inhibitor project (AID 743268; call rule not given here); conditions: Cy5-oligo bound E. coli SSB, fluorescence interference
# [5] = system: Hepatitis C virus NS3 helicase; experiment: blockers of NS3h binding to DNA – biochemical, fluorescence polarization, NIH Clinical Collection, primary screen (AID 743270; call rule not given here); conditions: NS3 helicase binding to Cy5-dT15 DNA, stronger effect = higher value, concentration not given here
# [6] = target: Single-stranded DNA-binding protein (Escherichia coli (strain K12)) (UniProt P0AGE0); experiment: SSB-ssDNA binding inhibitors – biochemical, fluorescence polarization, NIH Clinical Collection, counter-screen for HCV NS3 helicase inhibitor project (AID 743271; in the data active = inhibition above about 28%); conditions: E. coli SSB-DNA binding, stronger effect = higher value, concentration not given here
# [7] = compounds distorting NS3 helicase fluorescence signal – biochemical, NIH Clinical Collection, artefact control for HCV NS3 helicase inhibitor project (AID 743272; call rule not given here;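 also: HCV NS3 helicase with a Cy5 labelled single stranded DNA probe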); conditions: fluorescence interference counterscreen, HCV NS3 helicase assay; stronger effect = lower value
# [8] = system: Neuropilin-2 / VEGF-C interaction (human); experiment: small molecules blocking Neuropilin-2/VEGF-C interaction – biochemical, microplate binding format, z-score (AID 743281; call rule not given here); conditions: microplate NRP2/VEGF-C binding assay; stronger effect = lower value
# [9] = system: Hepatitis C virus NS3 helicase; experiment: blockers of NS3h binding to ssDNA – biochemical, fluorescence polarization, LOPAC1280 library, primary screen (AID 687035; in the data active = inhibition above about 37%); conditions: Purified HCV NS3 helicase, Cy5-dT15 ssDNA binding fluorescence polarization; stronger effect = higher value; concentration not given here
# [10] = compounds altering Cy5-DNA-NS3h complex signal – biochemical, LOPAC1280, artefact control for HCV NS3 helicase inhibitor project (AID 687037; call rule not given here); conditions: Cy5-DNA-NS3h complex fluorescence interference counterscreen
compound,measurement,setting,value
CCCCc1nc(Cl)c(CO)n1Cc1ccc(-c2ccccc2-c2nn[nH]n2)cc1,parasite load remaining,[1],128% (inactive) and 49.4% (inactive)
same,viability,[1],84.8% and 98.4%
same,nuclear beta-catenin stimulation,[2]; at 10 µM,2.6% (inactive)
same,nuclear beta-catenin stimulation,"[2]; stimulation, at 2 µM",2.1%
Cc1cc(C(C)(C)C)c(O)c(C(C)(C)C)c1,parasite load remaining,[1],72.6% (inactive)
same,viability,[1],95.9%
same,nuclear beta-catenin stimulation,[2]; at 10 µM,1.4% (inactive)
same,nuclear beta-catenin stimulation,"[2]; stimulation, at 2 µM",0.1%
Cc1ncc([N+](=O)[O-])n1CC(O)CCl (configuration not stated),survival,[3],23.5 (inactive)
same,fluorescence ratio,[4],0.99 (inactive)
same,inhibition,[5],5.94% (inactive)
same,inhibition,[6],0.67% (inactive)
same,fluorescence ratio,[7],0.99 (inactive)
same,z-score,[8],-0.43 (inactive)
same,nuclear beta-catenin stimulation,[2]; at 10 µM,0.8% (inactive)
same,nuclear beta-catenin stimulation,"[2]; stimulation, at 2 µM",1.1%
COC(=O)[C@H](Cc1ccccc1)NC(=O)[C@@H](N)CC(=O)O (H-Asp-Phe-OMe),parasite load remaining,[1],156% (inactive) and 74.6% (inactive)
same,viability,[1],84.2% and 212%
same,nuclear beta-catenin stimulation,[2]; at 10 µM,4.5% (inactive)
same,nuclear beta-catenin stimulation,"[2]; stimulation, at 2 µM",1.1%
Cc1onc(-c2ccccc2)c1C(=O)N[C@@H]1C(=O)N2[C@@H]1SC(C)(C)[C@@H]2C(=O)O,parasite load remaining,[1],27.2% (inactive)
same,viability,[1],72.5%
same,nuclear beta-catenin stimulation,[2]; at 10 µM,-2.3% (inactive)
same,nuclear beta-catenin stimulation,"[2]; stimulation, at 2 µM",0.5%
COC(=O)N/N=C/c1c[n+]([O-])c2ccccc2[n+]1[O-],parasite load remaining,[1],174% (inactive) and 86.3% (inactive) and 64.3% (inactive)
same,viability,[1],93.9% and 108% and 125%
same,nuclear beta-catenin stimulation,[2]; at 10 µM,1.7% (inactive)
same,nuclear beta-catenin stimulation,"[2]; stimulation, at 2 µM",5.8%
Cc1cc(C)cc(OCC2CNC(=O)O2)c1 (configuration not stated),parasite load remaining,[1],135% (inactive) and 58.1% (inactive)
same,viability,[1],90% and 111%
same,nuclear beta-catenin stimulation,[2]; at 10 µM,-0.1% (inactive)
same,nuclear beta-catenin stimulation,"[2]; stimulation, at 2 µM",0.2%
Nc1c2ccccc2nc2ccccc12,parasite load remaining,[1],23.3% (inactive) and 22.9% (inactive)
same,viability,[1],78.7% and 67.3%
same,nuclear beta-catenin stimulation,[2]; at 10 µM,21.1% (inactive)
same,nuclear beta-catenin stimulation,"[2]; stimulation, at 2 µM",0.1%
CCc1oc2ccccc2c1C(=O)c1cc(Br)c(O)c(Br)c1,survival,[3],13.1 (inactive)
same,viability,[1],118% and 76% and 66.9%
same,fluorescence ratio,[4],0.92 (inactive)
same,inhibition,[5],-2.84% (inactive)
same,inhibition,[6],9.06% (inactive)
same,fluorescence ratio,[7],0.93 (inactive)
same,z-score,[8],0.212 (inactive)
same,nuclear beta-catenin stimulation,[2]; at 10 µM,5.3% (inactive)
same,nuclear beta-catenin stimulation,"[2]; stimulation, at 2 µM",4.6%
CC(C(=O)O)c1ccc2c(c1)[nH]c1ccc(Cl)cc12 (configuration not stated),parasite load remaining,[1],138% (inactive) and 52% (inactive)
same,viability,[1],73.1% and 91.7%
same,nuclear beta-catenin stimulation,[2]; at 10 µM,-0.6% (inactive)
same,nuclear beta-catenin stimulation,"[2]; stimulation, at 2 µM",1.1%
CCC[C@H](N[C@@H](C)C(=O)N1[C@H](C(=O)O)C[C@@H]2CCCC[C@@H]21)C(=O)OCC,parasite load remaining,[1],98.2% (inactive) and 68.9% (inactive) and 42.7% (inactive)
same,viability,[1],70.3% and 83% and 98.6%
same,nuclear beta-catenin stimulation,[2]; at 10 µM,1.3% (inactive)
same,nuclear beta-catenin stimulation,"[2]; stimulation, at 2 µM",0.5%
CC(C)NCC(O)COc1ccc(COCCOC(C)C)cc1 (configuration not stated),survival,[3],6.5 (inactive)
same,inhibition,[9],2% (inactive)
same,fluorescence ratio (interference),[10],1 (inactive)
same,fluorescence ratio,[4],1.04 (inactive)
same,inhibition,[5],1.19% (inactive)
same,inhibition,[6],-0.1% (inactive)
same,fluorescence ratio,[7],0.94 (inactive)
same,z-score,[8],-0.164 (inactive)
same,nuclear beta-catenin stimulation,[2]; at 10 µM,0.8% (inactive)
same,nuclear beta-catenin stimulation,"[2]; stimulation, at 2 µM",1.2%
CNC[C@H](O)[C@@H](O)[C@H](O)[C@H](O)CO,parasite load remaining,[1],64.5% (inactive)
same,viability,[1],224%
same,nuclear beta-catenin stimulation,[2]; at 10 µM,-1.8% (inactive)
same,nuclear beta-catenin stimulation,"[2]; stimulation, at 2 µM",-1.1%
